From PubChem BioAssay (NCI)
“And” between values parts separate entries of the source, which are not always exact repeats. Identical values can stand only once. The panel holds about 83,000 compounds, 20% with a hit somewhere; the sample as a whole holds those more often.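 Plates (96-well) were seeded with cells, treated with compound at one concentration, and incubated for 48 hours before percent growth was determined.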 The source made the active and inactive calls. Rule for the calls: active = growth percent below 10; inactive = the rest.

Test system: MDA-MB-468 breast
Test: NCI-60 one-dose screen, 48 h (100 = growth as untreated, 0 = no growth, -100 = all killed)
Conditions: 10 µM unless noted

Row | SMILES | growth
1 | Cc1ccnc(Nc2ccc([N+](=O)[O-])c(NCCN3CCOCC3)n2)c1 | 26.3% (inactive)
2 | Cc1c(C(N)=O)sc2nc(C)n(/N=c3\scc(-c4ccccc4)n3Cc3ccccc3)c(=O)c12 | 79.9% (inactive)
3 | N#Cc1c(-c2ccc(Cl)cc2)cc(-c2cc(O)ccc2O)nc1N | 19.4% (inactive)
4 | CS(=O)(=O)Nc1cc(-c2ccc3ncnc(Nc4ccc5[nH]ncc5c4)c3c2)cnc1Cl | 16.6% (inactive)
5 | Cc1cccc(Cl)c1NC(=O)c1cnc(Nc2cc(N3CCOCC3)cc(N3CCOCC3)c2)s1 | -8.47% (active)
6 | O=C(/C=C/c1ccc(F)cc1)N1CCN(C(=O)/C=C/c2ccc(C(F)(F)F)cc2)CC1 | 117% (inactive)
7 | COc1ccc(C2=NN(C(C)=O)C(c3cn(-c4ccccc4)nc3-c3ccc(Cl)cc3)C2)cc1 (centres undefined) | -1.41% (active)
8 | Clc1ccc2c(c1)c(-c1ccccc1)nc1nncn12 | 110% (inactive)
9 | Cc1nc(-c2cc3ccccc3oc2=O)ccc1C(=O)/C=C/c1ccc(N2CCOCC2)cc1 | 45.6% (inactive)
10 | Cc1c2cnccc2c(C)c2c1c1cc(C(=O)O)ccc1n2C | -7.86% (active)
11 | CC[C@H](Nc1ncnc2nc[nH]c12)c1nc2cccc(CC(=O)c3ccc(C(=O)NO)cc3)c2c(=O)n1-c1ccccc1 | 60.8% (inactive)
12 | Cc1ccc(N=c2nc3sc4c(C)ccc(C)c4n3c(N)c2C#N)cc1 | 115% (inactive)
13 | O=[N+]([O-])c1ccc(O)c2ncccc12 | 30.6% (inactive) and 1.77% (active)
14 | COc1ccc(CSc2nnc(SCC(=O)Nc3ccc(Cl)cc3)s2)cc1 | 91.1% (inactive)
15 | Brc1cc(-c2cc(-c3ccc4c(c3)OC=CO4)[nH]n2)cs1 | 30% (inactive)
16 | NS(=O)(=O)c1ccc(Nc2nc(Nc3ccccc3)nc(-n3nc(-c4ccccc4)cc3-c3ccccc3)n2)cc1 | 11.7% (inactive)
17 | COc1ccccc1/C=C/C(=O)c1nnn(-c2ccc(F)cc2)c1C | 38.2% (inactive)
18 | Cn1c2ccccc2c2nnc(N/N=C/c3ccccn3)nc21 | -25.1% (active)
19 | Cc1ccc(Nc2ncnc3c2c(C)nn3-c2ccc([N+](=O)[O-])cc2)cc1 | 84.2% (inactive)
20 | C[N+](C)(C)c1ccc(CC2c3ccccc3-c3ccccc32)cc1 | -24.1% (active)

Row | SMILES | growth
21 | NNCCc1ccccc1 | 113% (inactive) and 89.6% (inactive)
22 | CCNC(=O)Oc1ccc(/C(=C(\C)c2ccccc2)c2ccc(OCCN(CC)CC)cc2)cc1 | 79.3% (inactive)
23 | O=S(=O)(NCCO)c1ccc(OCCOc2ccc(S(=O)(=O)NCCO)cc2)cc1 | 95.3% (inactive)
24 | CCOC(=O)c1ccc(NC2=CC(=O)C(C)=C(C)C2=O)cc1 | 13.8% (inactive)
25 | CN1CCN(Cc2ccc(NC(=O)c3nc4ccc5[nH]ncc5c4c4c3CCCC4)cc2C(F)(F)F)CC1 | -92.9% (active)
26 | CC(=O)C1CCC2C3CC(F)C4=CC(=O)CCC4(C)C3C(O)CC12C (centres undefined) | 104% (inactive)
27 | C/C=C/C(N)=O | 101% (inactive)
28 | COc1ccc(-c2nn(-c3ccc(NC(=O)c4cc(C(F)(F)F)cc(C(F)(F)F)c4)cc3)cc2-c2ccncc2)cc1Cl | 77.1% (inactive)
29 | N#Cc1ccc(OC(=O)Nc2cc(Cl)cc(Cl)c2)cc1 | -16.4% [100 µM] (active)
30 | Cc1cc(-c2ccccc2)on1 | 109% (inactive)
31 | Clc1ccc(N2N=C(c3cccc(Nc4ccncc4)c3)CC2c2ccc3c(c2)OCO3)cc1 (centres undefined) | 62.1% (inactive)
32 | N=C(N=C(N)N)N1CCOCC1 | 100% (inactive) and 101% (inactive)
33 | COc1ccc(-c2cn(Cc3cc4ccccc4s3)nn2)cc1OCCN1CCCCC1 | 63.8% (inactive)
34 | O=C(/C=C/C12c3ccccc3C(c3ccccc31)C1C(=O)NC(=O)C12)c1ccccc1 (centres undefined) | 9.65% (active)
35 | O=C(Nc1ccc(Cl)c(Cl)c1)OCc1ccco1 | 0.972% (active)
36 | O=C1c2c(O)cc(O)cc2OC(c2ccc(O)c(O)c2)C1O (centres undefined) | 112% (inactive)
37 | Cc1c(Nc2nnc(SCC(=O)Nc3sc4c(c3C#N)CCCC4)s2)c(=O)n(-c2ccccc2)n1C | 107% (inactive)
38 | CC(C)(C)NC(=O)C(OC(=O)C1CCc2cc(F)ccc2O1)c1ccccc1Cl (centres undefined) | 105% (inactive)
39 | CCOC(=O)C(C(C)=O)c1nc2sc3cc(Cl)c(Cl)cc3n2c(=O)c1C#N (centres undefined) | 89.5% (inactive)
